Assay outcomes as filed in PubChem.
TEAD-YAP block: TEAD-YAP interaction inhibition, primary screen, TEAD-YAP interaction inhibitor project, luminescence, HEK-TIYL cells; AID 1259422, 2018; inhibition, % at 9.12 µM; 640,000 compounds, 1.4% hits; TEAD-Gal4/YAP UAS-luciferase luminescence; in the data active means inhibition above about 32%;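 further: 0% = median of test compound wells and 100% = reference inhibitor wells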
GPR151 ag: activators of human GPR151, primary screen, cell-based, PathHunter beta-arrestin, luminescence; activation, % at 11.2 µM; PathHunter beta-arrestin GPR151 cells; 650,000 compounds, 1% hits; AID 1508602, 2020; in the data active means activation above about 4.9%;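 further: 0% = median of compound wells and 100% = cells with positive control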
Target sequence (Q8TDV0 whole entry, looked up): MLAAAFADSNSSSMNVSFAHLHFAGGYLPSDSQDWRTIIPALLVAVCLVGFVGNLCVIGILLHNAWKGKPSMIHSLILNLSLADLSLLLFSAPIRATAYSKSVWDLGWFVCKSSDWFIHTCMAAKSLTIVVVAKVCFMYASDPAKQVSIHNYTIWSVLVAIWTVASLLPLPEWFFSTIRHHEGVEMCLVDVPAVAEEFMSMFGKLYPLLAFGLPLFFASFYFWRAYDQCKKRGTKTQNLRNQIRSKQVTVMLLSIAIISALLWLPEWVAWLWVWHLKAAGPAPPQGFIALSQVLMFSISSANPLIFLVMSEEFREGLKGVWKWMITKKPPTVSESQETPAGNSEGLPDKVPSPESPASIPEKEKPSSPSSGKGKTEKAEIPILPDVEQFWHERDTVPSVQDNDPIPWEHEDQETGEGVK
MITF inh: MITF inhibitors, primary screen, biochemical, AlphaScreen, human. Microphthalmia-associated transcription factor (Homo sapiens), O75030. AlphaScreen MITF homodimerization, bead proximity signal. inhibition, % at 2.6 µM. 650,000 compounds, 0.91% hits. AID 1259374, 2018; in the data active means inhibition above about 50%;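 further: 0% = vehicle wells with protein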
FBW7 act: FBW7 E3 ligase activators, primary screen, biochemical, AlphaScreen, human; AlphaScreen FBW7–phospho-cyclin E peptide binding, activator screen; normalized activity (activation), % at 26.1 µM; 650,000 compounds, 0.13% hits; in the data active means normalized activity above about 1.9%;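 further: purified mutant Fbw7 with reduced substrate affinity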
* hit, by the source's call. Sampled rows, rich in hits. Any-hit rate of the full collection: about 3.5%.

SMILES | TEAD-YAP block | GPR151 ag | MITF inh | FBW7 act
O=C(CN1CCOCC1)Nc1ccc(Br)cn1 | 11 | -1 | -2 | 0
Cc1ccc(-n2nc3c(c2NC(=O)C2CCCC2)CSC3)c(C)c1 | 4 | 1 | 17 | 1.9*
COc1ccc(C(=O)Nc2noc3ccccc23)c(OC)c1 | 88* | -10 | -4 | 0
COC(=O)c1cc(S(=O)(=O)N2CCOCC2)c(Sc2ccccn2)cc1Sc1ccccn1 | 0 | -2 | -2 | 0
CCOC(=O)c1c(C)[nH]c(C(=O)C(C)Nc2cc(NC(C)=O)ccc2OC)c1C (stereo unspecified) | 1 | -2 | 1 | 0
Cn1nc(C(C)(C)C)cc1C(=O)NCc1ccc2c(c1)CCO2 | 42* | 0 | -3 | 1
CCOc1ccc(C2NC(=O)NC(C)=C2C(=O)OCc2ccc3c(c2)OCO3)cc1 (stereo unspecified) | 56* | 0 | 15 | 0
CN(C)c1ccc2c3c(cccc13)C(=O)N(CCO)C2=O | -20 | -1 | -4 | 0
C=CCn1c(-c2ccccc2)nn(CNc2ccccc2Cl)c1=S | 10 | -1 | 15 | 0
Cc1ccnc(-c2ncn(-c3ccc(Nc4nccc(-c5cc(F)cc(N6CCOCC6)c5)n4)cc3)n2)c1 | 28 | 1 | -8 | 0
Cc1ccccc1C(=O)Nc1ccc(N(C)C)cc1 | 4 | -5 | 8 | 0
O=C1CSC(c2ccccc2C(F)(F)F)N1c1cccc(F)c1 (stereo unspecified) | -1 | 0 | 21 | 0
Cc1ccc2nc(-c3ccc(OC(=O)c4cccc(I)c4)cc3)sc2c1 | 84* | -2 | -4 | 0
COc1cc(/C=N/Nc2nnc(C(C)(C)C)c(=O)n2N)ccc1O | 8 | -1 | 12 | 0
CC(C)N(CCNc1nc(-c2cccc(N)c2)nc2c1ncn2-c1ccsc1)C(C)C | 59* | 0 | -6 | 0
CCOC(=O)C1=C(C)N(CC(C)C)C(=O)/C1=C\c1ccc(OC)cc1 | -4 | 2 | 7 | 0
CCOC(=O)c1ccc(NC(=O)c2sc(NC(=O)c3cc(OC)c(OC)c(OC)c3)c(C(=O)OCC)c2C)cc1 | 8 | 1 | 4 | 0
N#C/C(=C\c1ccccc1)c1nn(CCO)c(N)c1C#N | -17 | 2 | 16 | 0
CCOC(=O)c1c(C)oc2c(Cl)cc(NS(=O)(=O)c3ccc(OCC)cc3)cc12 | 56* | 1 | 0 | 0
Cc1ccc(N2CC(C(=O)Nc3ccc(Cl)cc3)CC2=O)cc1 (stereo unspecified) | 6 | 0 | -3 | 0
Cc1ccc(F)cc1Nc1ncnc(N)c1[N+](=O)[O-] | -1 | -1 | 17 | 2.1*
O=[N+]([O-])c1cc(Br)c(Nc2ccccc2)c([N+](=O)[O-])c1 | 40* | 2 | 13 | 0
COc1ccc(-c2csc(NC(=O)c3ccc(S(=O)(=O)N4CC5(C)CC4CC(C)(C)C5)cc3)n2)c(OC)c1 (stereo unspecified) | -2 | 0 | 8 | 0
CCCCOC(=O)c1cccc(NC(=O)COc2ccc(Br)cc2Br)c1 | 58* | 0 | -4 | 0
O=C1OC(c2ccccc2Br)=N/C1=C\c1ccc(Br)cc1 | -4 | 0 | 3 | 0
SMILES | TEAD-YAP block | GPR151 ag | MITF inh | FBW7 act
CCn1c(=O)cc(SCC(=O)NC(C)C)c2ccccc21 | 4 | 0 | 2 | 0
Cc1ccc(C(=O)O)cc1-c1ccc(/C=C2/SC(=O)NC2=O)o1 | -5 | 1 | 8 | 0
Cc1ccc(Oc2ccc(-c3cnc4ccccc4n3)cc2[N+](=O)[O-])cc1C | 14 | 0 | 1 | 1.9*
O=C(CSc1ccc(-c2ccccn2)nn1)N1CCN(c2ccccc2)CC1 | 7 | -1 | 9 | -2
O=C(Nc1ccc2[nH]ncc2c1)[C@H]1C[C@H](O)CN1C(=O)Cc1ccc(Br)cc1 | 6 | 0 | -4 | 1
Oc1ccc(CCNc2cc(Nc3cnccn3)ncn2)cc1 | 46* | 3 | -11 | 0
Cc1cc(C)c(C)c(OCCn2ccnc2)c1 | -10 | -1 | 13 | 2
CC(=O)N(C1=C(N(C)C)C(=O)c2ccccc2C1=O)c1cccc(Cl)c1 | 93* | -5 | 24 | -1
N#CCCN(C(=O)CCl)c1ccccc1 | 65* | 2 | -4 | 0
CCCOc1ccc(NC(=O)CC2C(=O)N(c3ccccc3)C(=S)N2CCc2ccc(S(N)(=O)=O)cc2)cc1 (stereo unspecified) | 1 | -1 | 4 | 0
CC(C)(C)C1=NN(CC(=O)NC2CCC2)C(=O)c2cc3ccccc3n2C1 | 15 | 0 | 3 | 0
COc1ccc2nc(NC(=O)c3cccs3)sc2c1 | 44* | -8 | -4 | 0
COc1ccc(-c2csc(NC(=O)c3csc(C)c3)n2)cc1 | -4 | 1 | -5 | -1
COc1ccc(NC(=O)c2cc(-c3ccccc3F)no2)cc1OC | 6 | -1 | 7 | 0
COC(=O)C1CCN(C2CC(=O)N(Cc3ccccc3)C2=O)CC1 (stereo unspecified) | -4 | 1 | 12 | 0
COc1cc(/C=N/NC(=O)c2cc(Br)ccc2OC(C)C)ccc1O | 14 | 3 | 17 | 1
O=C(Nc1cc(C(F)(F)F)ccc1Cl)c1oc(=O)c2ccccc2c1-c1ccccc1 | -7 | 1 | -2 | 0
COc1cc(Nc2cc(N3CCc4ccccc4C3)nc(N)n2)cc(OC)c1OC | 37* | 3 | 5 | 0
COc1ccc(Br)cc1C1CC(=O)NC2=C1C(=O)CCC2 (stereo unspecified) | 47* | -1 | 10 | -1
CC(C)(C)C(=O)Nc1ccc2nn(-c3ccccc3)nc2c1 | 82* | 2 | -2 | 0
COc1ccc(NC(=O)COc2ccc(C(C)C)cc2)c(OC)c1 | 4 | 4 | -8 | 2.1*
O=C(O)CCC(C(=O)O)N1C(=O)/C(=C/c2ccccc2)SC1=S (stereo unspecified) | 6 | -2 | 3 | 0
COc1ccccc1NC(=O)N1CCCC1C(=O)NCc1ccccc1F (stereo unspecified) | 4 | 1 | 10 | 0
O=C(NC1CCCCCCC1)c1cccc(N2CCCC2=O)c1 | 46* | 0 | -8 | 0
CCn1c(=O)cc(SCC(=O)NCc2ccc(F)cc2)c2ccccc21 | 45* | 1 | 6 | 0
COC(=O)c1ccccc1NC(=O)NNC(=O)c1csc(C)c1-c1ccc(C)cc1 | 33* | 2 | 1 | 0
CCOc1ccc(N/C=C/C(=O)c2ccc(OC)cc2)c([N+](=O)[O-])c1 | 43* | 0 | -4 | 0
Cc1sc(N)nc1-c1ccc2c(c1)CC(C)N2S(C)(=O)=O (stereo unspecified) | 7 | -2 | 4 | 0
O=C(Cn1cnc2ccccc21)NCc1cccc(Oc2ccc(F)cc2)c1 | 62* | 1 | 7 | 0
CCC(CO)Nc1ccc2ncc(-c3ccc(C(C)=O)s3)n2n1 (stereo unspecified) | 47* | -1 | 19 | 0
